# Source: PubChem (National Center for Advancing Translational Sciences (NCATS))
# GLS inh = blocks human kidney-isoform glutaminase activity | actives 0.21% (n = 410,000) | GLS enzymatic activity, qHTS titration | Potency, µM (top dose mostly 45.5 µM), for the others: at the top dose activity change, negative = inhibition, usual class: inhibitors | O94925; note: % is set by controls: 0 for no effect and ±100 for the full control effect
# Target sequence (O94925 whole entry, looked up, canonical isoform): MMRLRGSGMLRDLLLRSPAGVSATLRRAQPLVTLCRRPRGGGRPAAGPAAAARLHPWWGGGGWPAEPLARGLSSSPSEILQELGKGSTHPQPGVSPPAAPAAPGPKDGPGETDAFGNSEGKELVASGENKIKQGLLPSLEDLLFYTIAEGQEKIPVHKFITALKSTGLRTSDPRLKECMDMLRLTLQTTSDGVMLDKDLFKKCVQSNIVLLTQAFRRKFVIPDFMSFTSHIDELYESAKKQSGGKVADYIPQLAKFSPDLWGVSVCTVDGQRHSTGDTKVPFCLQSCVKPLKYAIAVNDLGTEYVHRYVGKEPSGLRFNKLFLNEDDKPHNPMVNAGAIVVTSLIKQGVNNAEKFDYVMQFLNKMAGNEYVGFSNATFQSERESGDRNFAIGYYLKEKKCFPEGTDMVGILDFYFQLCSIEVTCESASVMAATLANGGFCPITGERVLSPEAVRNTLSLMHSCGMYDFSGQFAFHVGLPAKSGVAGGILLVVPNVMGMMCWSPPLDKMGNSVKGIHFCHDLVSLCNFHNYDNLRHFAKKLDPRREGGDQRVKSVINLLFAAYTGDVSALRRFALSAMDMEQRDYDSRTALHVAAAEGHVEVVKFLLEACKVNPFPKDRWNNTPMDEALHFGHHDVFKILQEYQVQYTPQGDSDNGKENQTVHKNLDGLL
#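 hKGA in 45 mM KH2PO4 (pH 8.2), 0.02% Tween-20 with compound, then 1mM L-Glutamine (stock as added) plus glutamate oxidase/HRP/Amplex red coupling mix. Fluorescence read initially and after 30 min at RT; signal change reflects glutamate formation.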
# G9a block = inhibitors of human histone lysine methyltransferase G9a; G9a H3K9 monomethylation, AlphaScreen, 2 h; Q96KQ7; actives 8.8% (n = 350,000); Potency, µM (top dose mostly 102 µM), inactives show top-dose activity, negative = inhibition, most hits filed as inhibitors; note: % is set by controls: 0 for no effect and ±100 for the full control effect; nearly all actives have a fitted effect of over 75% in size
#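 Methyltransferase reactions run at room temperature for 2 h (20 nM enzyme, 500 nM biotin-H3K9 peptide, 20 uM SAM) after a 15 min compound preincubation; product detected by AlphaScreen beads and anti-H3K9me1 antibody.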
# HP1b binding inh = inhibitors of HP1-beta chromodomain binding to methylated histone tails; actives 0.56% (n = 390,000); P83916; Potency, µM (highest dose often 114 µM), inactives show at the top dose activity change, negative = inhibition, actives largely listed as inhibitors; AlphaScreen HP1-beta / biotin-H3K9me3 peptide binding; note: nearly all actives have a fitted effect of over 70% in size
#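 AlphaScreen: HP1-beta (50 nM) preformed 30 min with biotin-H3(1-18)K9me3 peptide (50 nM) in PBS pH 7.4, 0.01% Tween-20. Compound added for 30 min at RT, then streptavidin donor/nickel chelate acceptor beads (10 ug/mL) for 30 min.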
# JMJD2A Tudor inh = blocks the human JMJD2A Tudor domain | O75164 | AlphaScreen JMJD2A-Tudor / H3K4me3 peptide binding | Potency, µM (titrated, usually from 114 µM), for inactives: top-dose activity change, negative = inhibition, most hits filed as inhibitors | actives 4.4% (n = 390,000); note: % is set by controls: 0 for no effect and ±100 for the full control effect; nearly all actives have a fitted effect of over 50% in size
# BAZ2B block = blocks human BAZ2B; Q9UIF8; AlphaScreen BAZ2B-H3K14Ac peptide displacement; Potency, µM (top dose mostly 114 µM), without a hit: at the top dose activity change, negative = inhibition, most hits filed as inhibitors; actives 4.4% (n = 360,000); note: % is set by controls: 0 for no effect and ±100 for the full control effect; nearly all actives have a fitted effect of over 60% in size
#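 In this displacement format the biotinylated H3(5-23) peptide acetylated at Lys14 serves as ligand at 50 nM, with BAZ2B at 50 nM in PBS pH 7.4 containing 0.01% Tween-20. Donor and acceptor beads are 10 ug/mL final.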
# An asterisk follows results filed as active; u = inconclusive; x = not tested or not shown; [ ] = another dose, or the depositor's remark. In the library only some 10% were active in any assay of this set; here they are far more common. Calls come from the whole dose curve; as a rule, active = well fitted curve in the direction sought with a large enough effect; inconclusive = small, poorly fitted or top-dose-only effect, or another doubt; inactive = no such curve, though single readings can be large; an effect the other way counts as inactive or inconclusive. Potency is the fitted concentration of half-maximal effect.
SMILES,GLS inh,G9a block,HP1b binding inh,JMJD2A Tudor inh,BAZ2B block
O=C(Nc1nc(-c2ccccn2)cs1)c1ccc(S(=O)(=O)N2CCCCC2)cc1,x,65%[59 µM],x,x,u
Fc1ccc(-n2ncc3c(SCc4cccnc4)ncnc32)cc1,99%,18%[12.7 µM],38%,-13%,-6%
COc1ccc(NCCC#N)cc1,22%,-47%,17%,-17%,-28%
COc1ccc(-n2nc(C(=O)NCC(=O)N3CCN(Cc4ccc5c(c4)OCO5)CC3)c3ccccc3c2=O)cc1OC,-4%,8%,25%,-11%,-15%
O=CN/N=C/c1c(O)ccc2ccccc12,19%,19%[59 µM],54%,-6%,-1%
Cc1cc(Br)cc(C=Nc2ccc(N3CCOCC3)cc2)c1O,35%,x,32%,-11%,x
Cc1nc2ccc(C(=O)O)cc2c2c1CC(CN)O2 (stereo unspecified),-25%,79µM*,1%,u,-11%
Cc1csc(=O)n1CC(=O)OCC(=O)NCc1ccccc1,1%,u,20%,-7%,12%
O=C(CCNC(=O)c1ccc(Br)cc1)Nc1ccccc1N1CCCCC1,-1%,56µM*,16%,-7%,-2%
CC(C)C(=O)NC(c1ccco1)c1ccc2cccnc2c1O (stereo unspecified),19%,6%[59 µM],31%,79µM*,x
COc1ccc(OC)c(NC(=O)CCCc2ccccc2)c1,2%,x,21%,-12%,-7%
CC1(C)Oc2ccc3ccc(=O)oc3c2/C(=C/Nc2ccccc2)C1=O,2%,71µM*,-22%,u,u
[O-][n+]1ccccc1/C=C/c1ccccc1,5%,x,9%,-3%,x
COc1ccc(C2=NN(C(=O)CSc3nc4ncc(Cl)cc4[nH]3)C(c3ccco3)C2)cc1 (stereo unspecified),-6%,56µM*,12%,-26%,-35%
CCOC(=O)C1Nc2ccccc2C2C(O)C(O)CC12 (stereo unspecified),-9%,x,-14%,50µM*,x
Clc1ccc(-c2nc3ncccn3c2Nc2ccc3c(c2)OCO3)cc1,0%,12%,9%,-13%[57.1 µM],-20%
COc1ccc(CNCCSc2nnnn2-c2ccccc2)cc1,4%,-27%[59 µM],31%,-13%,u
COc1ccc(-c2nc(C#N)c(NCc3ccc(C)cc3)o2)cc1OC,4%,-25%[59 µM],27%,-8%,-7%
O=C1C(Cl)=C(NCCc2ccccc2)C(=O)c2ccccc21,u,x,u,0.79µM*,x
Cc1ccc(S(=O)(=O)n2nc(-c3ccco3)nc2NCc2ccc(N(C)C)cc2)cc1,-27%,8.9µM*,-15%,25µM*,10µM*
CCCOC(=O)CCCC[C@H]1SC[C@@H](NC(=O)OC)[C@H]1NC(=O)OC,6%,-6%[59 µM],41%,-10%,-4%
CCOC(=O)Cn1c(=O)oc2cc(S(=O)(=O)N3CCN(C(=O)c4ccco4)CC3)ccc21,0%,16%,34%,-1%,3%
Cc1c(NC(=O)Cc2cccs2)cccc1[N+](=O)[O-],-1%,u,31%,-11%[57.1 µM],50µM*
O=C(O)CCC(=O)N1CCN(S(=O)(=O)c2ccc3ccccc3c2)CC1,-7%,-8%,30%,6%,-10%
Nc1c(-c2cccc([N+](=O)[O-])c2)nc2ccccn12,19%,79µM*,-12%,-35%,u
SMILES,GLS inh,G9a block,HP1b binding inh,JMJD2A Tudor inh,BAZ2B block
Cc1cccc(Nc2nnc(SCC(=O)Nc3cccc(S(=O)(=O)N4CCCCC4)c3)s2)c1,11%,3.5µM*,-8%,u,-37%
COc1cc(C2C(C(=O)c3cc4ccccc4o3)=C(O)C(=O)N2c2cc(C)on2)cc(OC)c1OC (stereo unspecified),-1%,45µM*,29%,-17%,-28%[57.1 µM]
COc1cc(Sc2ccc(C)cc2)c(OC)cc1N,5%,3.5µM*,28µM*,22µM*,14µM*
O=C(NN1C(=O)CSC1=S)c1cccnc1,8%,50µM*,12%,u,u
COCCOc1ccc(C(F)(F)F)cc1Nc1nc2ccccc2o1,32%,u,30%,28µM*,13%
COc1cc(C(c2sc3nc(C)nn3c2O)N2CCc3ccccc3C2)cc(OC)c1OC (stereo unspecified),5%,22µM*,32%,-17%,6%
O=C(O/N=C\c1ccc(N2CCCCC2)c([N+](=O)[O-])c1)c1cccc(Cl)c1,4%,28µM*,u,u,u
O=C(C1CC1)N1CCc2cc(Br)cc(S(=O)(=O)NCc3ccccn3)c21,-9%,-47%[12.7 µM],23%,2.8µM*,8%
CCCNS(=O)(=O)c1ccc(CCC(=O)N2CCCCC2)cc1,23%,16%[12.7 µM],u,20µM*,-1%
COC(=O)CC(N)c1ccc(Br)cc1 (stereo unspecified),7%,-40%,30%,7%,-2%
CCc1nnc(NC(=O)C=C(C)C)s1,6%,-9%[59 µM],23%,-34%,5%
CNC(=S)N(CCc1c(C)[nH]c2ccc(C)cc12)Cc1ccco1,7%,45µM*,-19%,u,50µM*
CCCCNC(=O)c1ccc2c(c1)NC(=O)C(CS(=O)(=O)Cc1ccc(C)cc1)N2 (stereo unspecified),-19%,u,-9%,-25%,2%[57.1 µM]
O=C(CN1CCCc2ccccc21)Nc1cccc(S(=O)(=O)N2CCCC2)c1,19%,x,x,x,x
CCOCCCN(Cc1cc2cc(C)cc(C)c2[nH]c1=O)C(=O)N(CC)CC,1%,-7%[59 µM],15%,9%,6%
COc1ccc(OCC(=O)Nc2ccc(NC(=O)c3cccs3)c(OC)c2)cc1,-4%,1%,0%,-23%,-9%
Cn1nc(CC#N)c2c(=N)n(N)cnc21,-5%,x,2%,32µM*,x
CCOC(=O)N1CCN(C(=O)CCCn2c(=S)[nH]c3ccsc3c2=O)CC1,-23%,32µM*,19%,22µM*,u
CSc1nc(C(=O)N2CCc3c([nH]c4ccccc34)C2c2ccccn2)cs1 (stereo unspecified),-17%,u,-19%,50µM*,32µM*
O=C1CCCC2=C1Sc1ccccc1N2,13µM*,x,-21%,-36%,45µM*
CCOC(=O)c1cccc(NC(=S)NC(=O)c2cccnc2)c1,14%,50µM*,31%,-8%,-19%
CC(C)=NNc1nc2c(c(=O)[nH]c(=O)n2C)n1CCc1ccccc1,-1%,45µM*,u,-33%,u
CCOc1ccc2c(c1)C(=O)c1cc(OCC(=O)O)ccc1-2,18%,x,55%,-22%,-18%
CN1CC=C2C(C#N)=C(N)C(C#N)(C#N)[C@H](c3cccs3)[C@H]2C1,-14%,u,31%,-11%,-5%
CCOc1ncccc1C(=O)OCC(=O)NCc1ccc2c(c1)OCO2,-9%,-1%,25%,-13%,x
COc1ccc(C2(CN(C(C)=O)C(C)=O)CCCC2)cc1OC,-3%,5%,28%,2%,4%
CCCOc1ccccc1-n1sc2c(c1=S)-c1cc(OC)cc3c1N(C(=O)C3=O)C2(C)C,7%,u,-81%,2.5µM*,2µM*
